From the supplement of paper PMC10037445
Over roughly 2,900 compounds, “NF-kB SEAP reporter activity, fold change vs agonist alone” has its median near 0.99; the highest 2% begin near 2.6. Only a selection was taken, and the highest values are over-represented in it overall.

Assays:
[1] = tested on: RAW-Dual; assay: NF-kB SEAP reporter activity, fold change vs agonist alone; higher = enhanced NF-kB activity
Method in brief: (§1)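 Cytotoxic wells were those whose IncuCyte confluency was below 70% of agonist controls in both mask sets. The cells were RAW-Dual macrophages at 50,000 cells/well in DMEM on 384-well plates, dosed with 50 nL of library stock by pin tool, stimulated with a PRR agonist 1 h later, and kept at 37 °C, 5% CO2 for 20 hours. IRF and NF-κB reporter activity, as fold change over agonist-alone wells, came from supernatant read by QuantiLuc luminescence and QuantiBlue absorbance, respectively.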

[2] = tested on: RAW-Dual; assay: NF-kB SEAP reporter activity, fold change vs agonist alone; cytotoxicity flag (confluency mask): not cytotoxic; higher = enhanced NF-kB activity
Method in brief: as §1

[3] = tested on: RAW-Dual; assay: NF-kB SEAP reporter activity, fold change vs agonist alone; cytotoxicity flag (confluency mask): cytotoxic (confluency <70% of control); higher = enhanced NF-kB activity
Method in brief: as §1

[4] = library stock concentration (final ~1000-fold dilution): 10 mM, cytotoxicity flag (confluency mask): not cytotoxic, agonist: MPLA (TLR4) […]
[5] = agonist: ODN 1826 (TLR9) 0.5 ug/mL
[6] = agonist: Pam2CSK4 (TLR2/6) 0.1 ug/mL
[7] = agonist: Pam3CSK4 (TLR2/1) 0.1 ug/mL
[8] = library stock concentration (final ~1000-fold dilution): 10 mM, cytotoxicity flag (confluency mask): cytotoxic (confluency <70% of control), agonist: MPLA (TLR4) […]
[9] = library stock concentration (final ~1000-fold dilution): 10 mM, cytotoxicity flag (confluency mask): cytotoxic (confluency <70% of control), agonist: Imiquimod (TLR7) […]
[10] = library stock concentration (final ~1000-fold dilution): 10 mM, cytotoxicity flag (confluency mask): not cytotoxic, agonist: Imiquimod (TLR7) […]

COc1ccc(NC(=O)c2ccc(C(=N)N(C)C)cc2)c(C(=O)Nc2ccc(Cl)cn2)c1.O=C(O)/C=C\C(=O)O
NF-kB SEAP reporter activity [1, 4]: 0.953

COc1ccc(NC(=O)c2ccc(C(=N)N(C)C)cc2)c(C(=O)Nc2ccc(Cl)cn2)c1.O=C(O)/C=C\C(=O)O (library stock concentration (final ~1000-fold dilution): 10 mM)
NF-kB SEAP reporter activity ([2]; agonist: LPS (TLR4) 0.1 ug/mL): 0.955
NF-kB SEAP reporter activity [2, 5]: 0.994
NF-kB SEAP reporter activity [2, 6]: 1.1
NF-kB SEAP reporter activity [2, 7]: 1.06

COc1cc2c(Oc3ccc4[nH]c(C)cc4c3F)ccnc2cc1OCC1(N)CC1.Cl.Cl (library stock concentration (final ~1000-fold dilution): 10 mM)
NF-kB SEAP reporter activity ([3]; agonist: LPS (TLR4) 0.1 ug/mL): 1.7
NF-kB SEAP reporter activity [3, 5]: 0.29
NF-kB SEAP reporter activity [3, 6]: 1.17
NF-kB SEAP reporter activity [3, 7]: 1.74

COc1cc2c(Oc3ccc4[nH]c(C)cc4c3F)ncnc2cc1OCCCN1CCCC1.O=C(O)/C=C\C(=O)O
NF-kB SEAP reporter activity [1, 8]: 2.65

COc1cc2c(Oc3ccc4[nH]c(C)cc4c3F)ncnc2cc1OCCCN1CCCC1 (library stock concentration (final ~1000-fold dilution): 10 mM)
NF-kB SEAP reporter activity ([3]; agonist: LPS (TLR4) 0.1 ug/mL): 0.671
NF-kB SEAP reporter activity [3, 5]: 0.212
NF-kB SEAP reporter activity [3, 6]: 1.03
NF-kB SEAP reporter activity [3, 7]: 1.37

COc1cc2c(Oc3ccc4[nH]c(C)cc4c3F)ncnc2cc1OCCCN1CCCC1
NF-kB SEAP reporter activity [1, 9]: 1.98
NF-kB SEAP reporter activity [1, 8]: 1.96

COc1cc2c(Oc3ccc4[nH]c(C)cc4c3F)ccnc2cc1OCC1(N)CC1.Cl.Cl
NF-kB SEAP reporter activity [1, 9]: 1.53
NF-kB SEAP reporter activity [1, 8]: 1.89

COc1cc2c(Oc3ccc4[nH]c(C)cc4c3F)ncnc2cc1OCCCN1CCCC1.O=C(O)/C=C\C(=O)O (library stock concentration (final ~1000-fold dilution): 10 mM)
NF-kB SEAP reporter activity ([3]; agonist: LPS (TLR4) 0.1 ug/mL): 2.81
NF-kB SEAP reporter activity [3, 5]: 0.402
NF-kB SEAP reporter activity [3, 6]: 1.61
NF-kB SEAP reporter activity [3, 7]: 1.15

Cl.Nc1ccc(N=Nc2ccccc2)c(N)n1 (library stock concentration (final ~1000-fold dilution): 10 mM)
NF-kB SEAP reporter activity ([2]; agonist: LPS (TLR4) 0.1 ug/mL): 1.22
NF-kB SEAP reporter activity [2, 5]: 0.928
NF-kB SEAP reporter activity [2, 6]: 1.09
NF-kB SEAP reporter activity [2, 7]: 0.933

Cl.Nc1ccc(N=Nc2ccccc2)c(N)n1
NF-kB SEAP reporter activity [1, 10]: 1.1
NF-kB SEAP reporter activity [1, 4]: 1.08

Nc1nc(=O)n(C2CSC(CO)O2)cc1F (stereo unspecified) (library stock concentration (final ~1000-fold dilution): 10 mM)
NF-kB SEAP reporter activity ([2]; agonist: LPS (TLR4) 0.1 ug/mL): 0.99
NF-kB SEAP reporter activity [2, 5]: 1.1
NF-kB SEAP reporter activity [2, 6]: 1.1
NF-kB SEAP reporter activity [2, 7]: 1.13

Nc1nc(=O)n(C2CSC(CO)O2)cc1F (stereo unspecified)
NF-kB SEAP reporter activity [1, 10]: 0.983
NF-kB SEAP reporter activity [1, 4]: 1.14

CCC(C)SSc1ncc[nH]1 (stereo unspecified) (library stock concentration (final ~1000-fold dilution): 10 mM)
NF-kB SEAP reporter activity ([2]; agonist: LPS (TLR4) 0.1 ug/mL): 4.74
NF-kB SEAP reporter activity [2, 5]: 2.67
NF-kB SEAP reporter activity [2, 6]: 1.44
NF-kB SEAP reporter activity [2, 7]: 2.7

CCC(C)SSc1ncc[nH]1 (stereo unspecified)
NF-kB SEAP reporter activity [1, 10]: 1.51
NF-kB SEAP reporter activity [1, 4]: 1.85

Cc1[nH]c(/C=C2\C(=O)Nc3ccc(S(=O)(=O)Cc4c(Cl)cccc4Cl)cc32)c(C)c1C(=O)N1CCCC1CN1CCCC1 (stereo unspecified) (library stock concentration (final ~1000-fold dilution): 10 mM)
NF-kB SEAP reporter activity ([3]; agonist: LPS (TLR4) 0.1 ug/mL): 0.658
NF-kB SEAP reporter activity [3, 5]: 1.39
NF-kB SEAP reporter activity [3, 6]: 0.551
NF-kB SEAP reporter activity [3, 7]: 0.886

Cc1[nH]c(/C=C2\C(=O)Nc3ccc(S(=O)(=O)Cc4c(Cl)cccc4Cl)cc32)c(C)c1C(=O)N1CCCC1CN1CCCC1 (stereo unspecified)
NF-kB SEAP reporter activity [1, 9]: 2.04
NF-kB SEAP reporter activity [1, 8]: 1.3

CC(C)Oc1ccc(C(=O)NC(CNC(=O)CN(C)C)Cc2ccc(-c3cn4cccc(C(C)O)c4n3)cc2)cc1Cl (stereo unspecified) (library stock concentration (final ~1000-fold dilution): 10 mM)
NF-kB SEAP reporter activity ([2]; agonist: LPS (TLR4) 0.1 ug/mL): 0.934
NF-kB SEAP reporter activity [2, 5]: 0.199
NF-kB SEAP reporter activity [2, 6]: 1.02
NF-kB SEAP reporter activity [2, 7]: 1.03

CC(C)Oc1ccc(C(=O)NC(CNC(=O)CN(C)C)Cc2ccc(-c3cn4cccc(C(C)O)c4n3)cc2)cc1Cl (stereo unspecified)
NF-kB SEAP reporter activity [1, 10]: 1.37
NF-kB SEAP reporter activity [1, 4]: 1.39

Nc1ncnc2c1c(I)cn2C1OC(CO)C(O)C1O (stereo unspecified)
NF-kB SEAP reporter activity [1, 9]: 0.145
NF-kB SEAP reporter activity [1, 8]: 0.26

Nc1ncnc2c1c(I)cn2C1OC(CO)C(O)C1O (stereo unspecified) (library stock concentration (final ~1000-fold dilution): 10 mM)
NF-kB SEAP reporter activity ([3]; agonist: LPS (TLR4) 0.1 ug/mL): 0.213
NF-kB SEAP reporter activity [3, 5]: 0.195
NF-kB SEAP reporter activity [3, 6]: 0.0844
NF-kB SEAP reporter activity [3, 7]: 0.123

C=C1CCC(O)CC1=CC=C1CCCC2(C)C1CCC2C(C)CCCC(C)C (stereo unspecified)
NF-kB SEAP reporter activity ([1]; library stock concentration (final ~1000-fold dilution): 1 mM, cytotoxicity flag (confluency mask): not cytotoxic, agonist: Imiquimod (TLR7) […]): 1.17
NF-kB SEAP reporter activity ([1]; library stock concentration (final ~1000-fold dilution): 1 mM, cytotoxicity flag (confluency mask): not cytotoxic, agonist: MPLA (TLR4) […]): 0.651

C=C1CCC(O)CC1=CC=C1CCCC2(C)C1CCC2C(C)CCCC(C)C (stereo unspecified) (library stock concentration (final ~1000-fold dilution): 1 mM)
NF-kB SEAP reporter activity ([2]; agonist: LPS (TLR4) 0.1 ug/mL): 0.593
NF-kB SEAP reporter activity [2, 5]: 1.12
NF-kB SEAP reporter activity [2, 6]: 1.12
NF-kB SEAP reporter activity [2, 7]: 1.27

O=C(O)CCN1C(=O)C(=Cc2ccc(-c3ccc([N+](=O)[O-])cc3)o2)SC1=S
NF-kB SEAP reporter activity [1, 10]: 0.675
NF-kB SEAP reporter activity [1, 4]: 0.731

O=C(O)CCN1C(=O)C(=Cc2ccc(-c3ccc([N+](=O)[O-])cc3)o2)SC1=S (library stock concentration (final ~1000-fold dilution): 10 mM)
NF-kB SEAP reporter activity ([2]; agonist: LPS (TLR4) 0.1 ug/mL): 0.807
NF-kB SEAP reporter activity [2, 5]: 0.649
NF-kB SEAP reporter activity [2, 6]: 0.104
NF-kB SEAP reporter activity [2, 7]: 0.296

COc1ccc(-c2ccc3c(N4CCOCC4)nc(N4CC(C)OC(C)C4)nc3n2)cc1CO (stereo unspecified)
NF-kB SEAP reporter activity [1, 10]: 0.91
NF-kB SEAP reporter activity [1, 4]: 0.935

COc1ccc(-c2ccc3c(N4CCOCC4)nc(N4CC(C)OC(C)C4)nc3n2)cc1CO (stereo unspecified) (library stock concentration (final ~1000-fold dilution): 10 mM)
NF-kB SEAP reporter activity ([2]; agonist: LPS (TLR4) 0.1 ug/mL): 0.793
NF-kB SEAP reporter activity [2, 5]: 0.836
NF-kB SEAP reporter activity [2, 6]: 0.365
NF-kB SEAP reporter activity [2, 7]: 0.707
